Test results from PubChem BioAssay (NCATS).
Several values for one entry are separate records, joined by “and”; a condition that tells them apart may be missing. Equal values may be shown once. Records with an inconclusive call do not appear. A call without a number means that no potency is given here. Activity calls are given as the source filed them. The call rests on the fitted dose curve; in most records, active means well fitted curve in the direction sought with a large enough effect; inconclusive means small, poorly fitted or top-dose-only effect, or another doubt; inactive means no such curve, though single readings can be large; an effect the other way counts as inactive or inconclusive. Non-standard residues stand in square brackets, D forms with d. Residues, ends and D or L forms follow the SMILES beside them. Peptide text beside a SMILES is read from it. *: point of attachment. Sta = CC(C)C[C@H](N)[C@@H](O)CC(=O)O; Isovaleryl = CC(C)CC(=O)*

Experiments:
[1] = qHTS of pediatric cancer cell lines to identify multiple opportunities for drug repurposing: Primary screen for U-2 OS cells (AID 1347096); further: nearly all actives have a fitted effect of over 50% in size
Summary of the method: (§1)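 Cells (500-1,000/well) in growth media were settled 5 h at 37 degrees C, then given compounds for 48 h. Viability was read as CellTiter-Glo luminescence. Primary runs used MIPE at 11 points (0.78 nM-46 µM) and NPC at 8 points (0.59 nM-46 µM); follow-ups used 11 points.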

[2] = qHTS of pediatric cancer cell lines to identify multiple opportunities for drug repurposing: Primary screen for Saos-2 cells (AID 1347097); further: nearly all actives have a fitted effect of over 40% in size; further: potency means the concentration at half of the fitted maximal effect
Summary of the method: (§2)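 Viability was measured as metabolically active cells after 48 hours of treatment, read by CellTiter-Glo luminescence. Compounds were tested at multiple final concentrations, giving concentration-response curves.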

[3] = qHTS of pediatric cancer cell lines to identify multiple opportunities for drug repurposing: Primary screen for SK-N-SH cells (AID 1347098); further: nearly all actives have a fitted effect of over 65% in size; further: potency means the concentration at half of the fitted maximal effect
Summary of the method: (§3)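 Cells (500-1,000/well) rested 5 h, then received compounds for 48 h; metabolically active cells were measured by CellTiter-Glo luminescence. Final concentrations spanned up to 46 µM (MIPE, 11-point) or 0.59 nM-46 µM (NPC, 8-point) in primary screens, 11-point in follow-ups.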

[4] = qHTS of pediatric cancer cell lines to identify multiple opportunities for drug repurposing: Primary screen for NB1643 cells (AID 1347099); further: nearly all actives have a fitted effect of over 50% in size; further: potency means the concentration at half of the fitted maximal effect
Summary of the method: as §2

[5] = qHTS of pediatric cancer cell lines to identify multiple opportunities for drug repurposing: Primary screen for LAN-5 cells (AID 1347100); further: potency means the concentration at half of the fitted maximal effect
Summary of the method: as §1

[6] = qHTS of pediatric cancer cell lines to identify multiple opportunities for drug repurposing: Primary screen for BT-12 cells (AID 1347101); further: nearly all actives have a fitted effect of over 25% in size; further: potency means the concentration at half of the fitted maximal effect
Summary of the method: as §3

[7] = qHTS of pediatric cancer cell lines to identify multiple opportunities for drug repurposing: Primary screen for Rh18 cells (AID 1347102); further: nearly all actives have a fitted effect of over 65% in size; further: potency means the concentration at half of the fitted maximal effect
Summary of the method: as §1

[8] = qHTS of pediatric cancer cell lines to identify multiple opportunities for drug repurposing: Primary screen for OHS-50 cells (AID 1347103); further: nearly all actives have a fitted effect of over 40% in size; further: potency means the concentration at half of the fitted maximal effect
Summary of the method: as §3

[9] = qHTS of pediatric cancer cell lines to identify multiple opportunities for drug repurposing: Primary screen for RD cells (AID 1347104); further: nearly all actives have a fitted effect of over 55% in size; further: potency means the concentration at half of the fitted maximal effect
Summary of the method: as §2

[10] = qHTS of pediatric cancer cell lines to identify multiple opportunities for drug repurposing: Primary screen for MG 63 (6-TG R) cells (AID 1347105); further: nearly all actives have a fitted effect of over 50% in size; further: potency means the concentration at half of the fitted maximal effect
Summary of the method: as §2

[11] = qHTS of pediatric cancer cell lines to identify multiple opportunities for drug repurposing: Primary screen for control Hh wild type fibroblast cells (AID 1347106);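 further: series mostly up to about 46 µM; a drop in luminescence marks cytotoxicity and a rise apparent proliferation; nearly all actives have a fitted effect of over 55% in size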
Summary of the method: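 Viability after 48 h compound treatment at 37C, 500-1,000 cells/well, read as ATP luminescence with CellTiter-Glo. Primary screens used 11-point (MIPE, 0.78 nM-46 µM) or 8-point (NPC, 0.59 nM-46 µM) final concentrations; follow-up screens used 11-point dilutions.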

[12] = qHTS of pediatric cancer cell lines to identify multiple opportunities for drug repurposing: Primary screen for Rh30 cells (AID 1347107); further: nearly all actives have a fitted effect of over 75% in size; further: potency means the concentration at half of the fitted maximal effect
Summary of the method: as §1

[13] = qHTS of pediatric cancer cell lines to identify multiple opportunities for drug repurposing: Primary screen for Rh41 cells (AID 1347108); further: nearly all actives have a fitted effect of over 70% in size; further: potency means the concentration at half of the fitted maximal effect
Summary of the method: as §2

[14] = qHTS of pediatric cancer cell lines to identify multiple opportunities for drug repurposing: Confirmatory screen for NB1643 cells (AID 1347109); further: nearly all actives have a fitted effect of over 45% in size; further: potency means the concentration at half of the fitted maximal effect
Summary of the method: as §1

[15] = qHTS of pediatric cancer cell lines to identify multiple opportunities for drug repurposing: Confirmatory screen for A673 cells (AID 1347110);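 further: cells exposed to compound for 48 h before the viability read; nearly all actives have a fitted effect of over 65% in size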; further: potency means the concentration at half of the fitted maximal effect
Summary of the method: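 qHTS titration format: primary MIPE 0.78 nM-46 µM (11 pts), NPC 0.59 nM-46 µM; confirmation 11 pts. 48 h, CTG luminescence.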

[16] = qHTS of pediatric cancer cell lines to identify multiple opportunities for drug repurposing: Confirmatory screen for LAN-5 cells (AID 1347113); further: nearly all actives have a fitted effect of over 65% in size
Summary of the method: as §1

[17] = qHTS of pediatric cancer cell lines to identify multiple opportunities for drug repurposing: Confirmatory screen for NB-EBc1 cells (AID 1347115);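 further: cells exposed to compound for 48 h before the viability read; nearly all actives have a fitted effect of over 45% in size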
Summary of the method: as §1

[18] = qHTS of pediatric cancer cell lines to identify multiple opportunities for drug repurposing: Primary screen for NB-EBc1 cells (AID 1347095); further: potency means the concentration at half of the fitted maximal effect
Summary of the method: as §2

[19] = qHTS of pediatric cancer cell lines to identify multiple opportunities for drug repurposing: Confirmatory screen for SJ-GBM2 cells (AID 1347116); further: nearly all actives have a fitted effect of over 60% in size
Summary of the method: (§4)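 Viability measured as metabolically active cells via CellTiter-Glo luminescence following 48 hours of compound exposure, 11-point dilutions in confirmatory testing. 500-1,000 cells/well plated 5 hours before dosing; controls were DMSO and 2.3 µM bortezomib.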

[20] = qHTS of pediatric cancer cell lines to identify multiple opportunities for drug repurposing: Confirmatory screen for DAOY cells (AID 1347114); further: nearly all actives have a fitted effect of over 65% in size
Summary of the method: as §4

CCOC(=O)c1c(C)n(C)c2ccc(O)cc12
Potency [1]: inactive
Potency [2]: inactive
Potency [3]: inactive
Potency [4]: inactive
Potency [5]: inactive
Potency [6]: inactive
Potency [7]: inactive
Potency [8]: inactive
Potency [9]: inactive
Potency [10]: inactive
Potency [11]: inactive
Potency [12]: inactive
Potency [13]: inactive

COC(=O)[C@H](Cc1ccccc1)NC(=O)[C@@H](N)CC(=O)O (H-Asp-Phe-OMe)
Potency [1]: inactive
Potency [2]: inactive
Potency [3]: inactive
Potency [4]: inactive
Potency [5]: inactive
Potency [6]: inactive
Potency [7]: inactive
Potency [8]: inactive
Potency [9]: inactive
Potency [10]: inactive
Potency [11]: inactive
Potency [12]: inactive
Potency [13]: inactive

O=C(CCc1ccc(O)cc1)c1c(O)cc(O)cc1O
Potency [1]: inactive
Potency [2]: inactive
Potency [3]: inactive
Potency [5]: 6.62 µM (active)
Potency [6]: 1.22 µM (active)
Potency [7]: inactive
Potency [8]: 0.432 µM (active)
Potency [9]: inactive
Potency [10]: inactive
Potency [11]: inactive
Potency [12]: inactive
Potency [13]: inactive
Potency [14]: inactive
Potency [15]: inactive
Potency [16]: inactive
Potency [17]: inactive

NNc1nncc2ccccc12
Potency [1]: inactive
Potency [2]: inactive
Potency [3]: inactive
Potency [4]: inactive
Potency [5]: inactive
Potency [6]: inactive
Potency [7]: inactive
Potency [8]: inactive
Potency [9]: inactive
Potency [10]: inactive
Potency [12]: inactive
Potency [13]: inactive

CN(C)C(=O)COC(=O)Cc1ccc(OC(=O)c2ccc(N=C(N)N)cc2)cc1
Potency [1]: inactive
Potency [2]: inactive
Potency [3]: inactive
Potency [4]: inactive
Potency [5]: inactive
Potency [6]: inactive
Potency [7]: inactive
Potency [8]: inactive
Potency [9]: inactive
Potency [10]: inactive
Potency [12]: inactive
Potency [13]: inactive

CCc1nc(N)nc(N)c1-c1ccc(Cl)cc1
Potency [18]: 2.66 µM (active) and 5.26 µM (active)
Potency [2]: inactive
Potency [3]: inactive
Potency [4]: inactive
Potency [7]: inactive
Potency [9]: 10.6 µM (active) and 18.7 µM (active)
Potency [11]: inactive
Potency [12]: inactive
Potency [13]: inactive
Potency [15]: 329 nM (active)

Nc1cc(C(Cl)=C(Cl)Cl)c(S(N)(=O)=O)cc1S(N)(=O)=O
Potency [1]: inactive
Potency [2]: inactive
Potency [3]: inactive
Potency [4]: inactive
Potency [5]: inactive
Potency [6]: inactive
Potency [7]: inactive
Potency [8]: inactive
Potency [9]: inactive
Potency [10]: inactive
Potency [11]: inactive
Potency [12]: inactive
Potency [13]: inactive

C[Se]CCC(N)C(=O)O (stereo not drawn)
Potency [1]: inactive
Potency [2]: inactive
Potency [3]: inactive
Potency [5]: inactive
Potency [6]: inactive
Potency [7]: inactive
Potency [8]: inactive
Potency [9]: inactive
Potency [10]: inactive
Potency [13]: inactive

S=c1nc[nH]c2nc[nH]c12
Potency [18]: 531 nM (active) and 1.66 µM (active)
Potency [2]: inactive
Potency [5]: 1.5 µM (active) and 2.96 µM (active)
Potency [7]: inactive
Potency [8]: 2.19 µM (active) and 3.06 µM (active)
Potency [9]: inactive
Potency [10]: inactive
Potency [11]: inactive
Potency [13]: inactive

c1ccc2[nH]c(-c3cscn3)nc2c1
Potency [1]: inactive
Potency [2]: inactive
Potency [3]: inactive
Potency [4]: inactive
Potency [5]: inactive
Potency [6]: inactive
Potency [7]: inactive
Potency [8]: inactive
Potency [9]: inactive
Potency [11]: inactive
Potency [12]: inactive
Potency [13]: inactive

Cc1ccc(S(=O)(=O)NC(=O)NN2CC3CCCC3C2)cc1 (stereo not drawn)
Potency [1]: inactive
Potency [2]: 7.5 µM (active) and 18.7 µM (active)
Potency [3]: inactive
Potency [4]: inactive
Potency [6]: inactive
Potency [7]: inactive
Potency [10]: inactive
Potency [11]: inactive
Potency [12]: inactive
Potency [13]: inactive

COC1=C(OC)C(=O)C(CCCCCCCCCCO)=C(C)C1=O
Potency [1]: inactive
Potency [2]: inactive
Potency [3]: inactive
Potency [4]: inactive
Potency [10]: inactive
Potency [11]: inactive
Potency [12]: inactive
Potency [13]: inactive

Nc1nc(OCc2ccccc2)c2[nH]cnc2n1
Potency [18]: 18.7 µM (active)
Potency [1]: inactive
Potency [5]: inactive
Potency [7]: inactive
Potency [9]: inactive
Potency [10]: inactive
Potency [11]: inactive
Potency [12]: inactive
Potency [14]: inactive
Potency [15]: inactive
Potency [17]: inactive
Potency [19]: inactive

CCOC(=O)C(C)Oc1cccc2c(=O)n(CC(=O)Nc3ccc4c(c3)OCCO4)ccc12 (stereo not drawn)
Potency [1]: inactive
Potency [2]: inactive
Potency [3]: inactive
Potency [5]: inactive
Potency [6]: inactive
Potency [7]: inactive
Potency [8]: inactive
Potency [9]: inactive
Potency [10]: inactive
Potency [12]: inactive
Potency [13]: inactive

COc1cc(C(C)=O)ccc1OCCCN1CCC(c2noc3cc(F)ccc23)CC1
Potency [1]: inactive
Potency [2]: inactive
Potency [3]: inactive
Potency [4]: inactive
Potency [5]: inactive
Potency [7]: inactive
Potency [8]: 21.7 µM (active) and 19.5 µM (active)
Potency [10]: inactive
Potency [12]: inactive
Potency [13]: inactive
Potency [14]: inactive
Potency [15]: inactive
Potency [17]: inactive
Potency [19]: inactive

CC(C)CC(=O)N[C@H](C(=O)N[C@H](C(=O)N[C@@H](CC(C)C)[C@@H](O)CC(=O)N[C@@H](C)C(=O)N[C@@H](CC(C)C)[C@@H](O)CC(=O)O)C(C)C)C(C)C (Isovaleryl-VV[Sta]A[Sta]-OH)
Potency [1]: inactive
Potency [2]: inactive
Potency [3]: inactive
Potency [4]: inactive
Potency [5]: inactive
Potency [6]: inactive
Potency [7]: inactive
Potency [8]: inactive
Potency [9]: inactive
Potency [10]: inactive
Potency [11]: inactive
Potency [12]: inactive
Potency [13]: inactive
Potency [14]: 16.5 µM (active)
Potency [15]: 1470 nM (active)
Potency [20]: inactive
Potency [17]: inactive

CC(=O)N1CCN(c2ccc(OC[C@H]3CO[C@](Cn4ccnc4)(c4ccc(Cl)cc4Cl)O3)cc2)CC1
Potency [1]: inactive
Potency [2]: 33.2 µM (active)
Potency [3]: inactive
Potency [4]: inactive
Potency [5]: 18.7 µM (active)
Potency [11]: inactive

Cc1nccn1CC1CCc2c(c3ccccc3n2C)C1=O (stereo not drawn)
Potency [18]: inactive
Potency [1]: inactive
Potency [5]: inactive
Potency [6]: inactive
Potency [7]: inactive
Potency [9]: inactive
Potency [10]: inactive
Potency [11]: inactive
Potency [12]: inactive
Potency [13]: inactive

O=Nc1c(-c2c(O)[nH]c3cc(Br)ccc23)[nH]c2ccccc12
Potency [18]: 8.33 µM (active)
Potency [2]: 14.8 µM (active)
Potency [3]: 17.1 µM (active)
Potency [4]: 9.35 µM (active)
Potency [5]: 18.7 µM (active)
Potency [7]: 18.7 µM (active)
Potency [8]: 19.3 µM (active)
Potency [9]: 16.6 µM (active)
Potency [10]: 18.7 µM (active)
Potency [11]: inactive
Potency [12]: 18.7 µM (active)
Potency [13]: 14.8 µM (active)

Cc1cccc(C#Cc2ccccc2)n1
Potency [18]: inactive
Potency [1]: inactive
Potency [5]: inactive
Potency [7]: inactive
Potency [11]: inactive

Cc1cc(Cl)ccc1OCCCC(=O)NO
Potency [18]: 4.69 µM (active)
Potency [2]: 11.8 µM (active)
Potency [4]: 4.18 µM (active)
Potency [5]: 2.64 µM (active)
Potency [9]: 18.7 µM (active)
Potency [10]: 7.43 µM (active)
Potency [13]: 14.8 µM (active)

C[C@H](Cc1ccc(O)c(O)c1)[C@@H](C)Cc1ccc(O)c(O)c1
Potency [2]: 29.6 µM (active)
Potency [4]: 14.8 µM (active)
Potency [5]: 10.5 µM (active)
Potency [7]: 18.7 µM (active)
Potency [8]: 24.3 µM (active)
Potency [11]: inactive
Potency [13]: 11.8 µM (active)

CN(C)C(=O)[C@H](O)[C@H](Cc1ccccc1)NC(=O)c1cc2cc(Cl)ccc2[nH]1
Potency [1]: inactive
Potency [5]: inactive
Potency [8]: inactive
Potency [11]: inactive

CCCc1cc(=O)[nH]c(=S)[nH]1
Potency [1]: inactive
Potency [2]: inactive
Potency [4]: inactive
Potency [7]: inactive
Potency [8]: inactive
Potency [9]: inactive
Potency [10]: inactive
Potency [11]: inactive
Potency [12]: inactive
Potency [13]: inactive
